# Assay results published in PubChem BioAssay (NCI).
# About 83,000 compounds went through this panel and 20% of them were active in at least one assay; those are over-represented in the sample as a whole.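 48-hour exposure, single concentration, 96-well plates; percent growth endpoint where 0 means no net growth. Active: below 10.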 A number with no mark means an inactive call. Calls of active or inactive are those of the source.
# Experiments:
# Test in all cases: NCI-60 one-dose screen, 48 h (100 = growth as untreated, 0 = no growth, -100 = all killed)
# Conditions in all cases: 10 µM unless noted
# HCT-15 colon = test system: HCT-15 colon
# HT29 colon = test system: HT29 colon
# SNB-75 CNS = test system: SNB-75 CNS
# SNB-19 CNS = test system: SNB-19 CNS
# U251 CNS = test system: U251 CNS
# PC-3 prostate = test system: PC-3 prostate
# SK-MEL-5 melanoma = test system: SK-MEL-5 melanoma
# UACC-62 melanoma = test system: UACC-62 melanoma
# LOX IMVI melanoma = test system: LOX IMVI melanoma
# SK-MEL-28 melanoma = test system: SK-MEL-28 melanoma
Compound,growth (HCT-15 colon),growth (HT29 colon),growth (SNB-75 CNS),growth (SNB-19 CNS) [%],growth (U251 CNS),growth (PC-3 prostate),growth (SK-MEL-5 melanoma),growth (UACC-62 melanoma),growth (LOX IMVI melanoma),growth (SK-MEL-28 melanoma)
CCc1nc2c(=O)[nH]cnc2o1,110%,108%,82.5%,112,99%,99.4%,103%,108%,94.2%,106%
CCCCCCCCCCCCCCCC(N)c1ccccc1 (stereo not given),-73.9% (active),-65.3% (active),66.2%,23.9,-93.2% (active),5.14% (active),87.8%,79.2%,-100% (active),85.3%
Cc1c(-n2nnc(-c3nc4ccccc4s3)c2N)c(=O)n(-c2ccccc2)n1C,98.3%,100%,83.1%,99.9,101%,98.2%,99.6%,93.3%,93.1%,111%
C=C(C)[C@@H]1CC[C@]2(C(=O)N3CCN(C)CC3)CC[C@]3(C)[C@H](CC[C@@H]4[C@@]5(C)CC(=C/c6ccncc6)/C(=N/O)C(C)(C)[C@@H]5CC[C@]43C)[C@@H]12,65.5%,41.1%,66.1%,79.7,70.2%,44.8%,59.9%,78.5%,86%,96.4%
C[C@H](NC(=O)[C@@H](C)N)[C@H](Oc1ccc2c(cnn2-c2ccc(F)cc2)c1)c1ccc2c(c1)OCCO2,34%,2.47% (active),61.6%,65.9,34.7%,44%,-70% (active),-22.3% (active),-67.3% (active),-66.7% (active)
O=C(CI)NC1Oc2ccccc2-c2oc(=O)c(-c3ccccc3)cc21 (stereo not given),-83% (active),-55% (active),-20.9% (active),80.8,-48.6% (active),-72.8% (active),85.5%,-22.8% (active),-82.8% (active),46.3%
O=C1/C(=C/c2ccc(Cl)cc2)COc2ccc(O)c(O)c21,-1.01% (active),15.5%,18.2%,24.9,-57% (active),-6% (active),56%,4.2% (active),-84.8% (active),60.2%
CN1C(=O)/C(=C/c2cn(-c3ccccc3)nc2-c2ccccc2)SC1=S,103%,109%,101%,100,110%,90.2%,98%,86.7%,89.6%,105%
Cc1ccc(Cc2cnc(NC(=O)c3cc(Br)cs3)s2)cc1,24.4%,16.3%,64.5%,54,46.9%,46.4%,46%,44.7%,54.6%,61.7%
CC[C@]12C=CCN3CC[C@@]4(c5cc(NC(=O)CCC(=O)OCc6cn(Cc7ccc(F)cc7)nn6)c(OC)cc5N(C)[C@H]4[C@@](O)(C(=O)OC)[C@@H]1OC(C)=O)[C@@H]32,105%,103%,97%,98.5,101%,93.8%,112%,98%,99.3%,109%
COc1ccc(-c2nnc3n(C)c(=O)c4ccccc4n23)cc1N,27.2%,4.95% (active),7.89% (active),31.1,23.8%,22.1%,11.4%,12.9%,37.5%,53.6%
COC(=O)c1cc(-c2ccc(S(C)(=O)=O)cc2)[nH]c1N/N=C/c1c(Cl)cccc1Cl,26.2%,14.5%,10.1%,22.8,26.8%,15.6%,25.7%,58%,43.6%,28.2%
O=C(O)CNC1=C(Cl)C(=O)c2ccccc2C1=O,100%,103%,86.5%,96.5,91.1%,77.7%,112%,93.6%,84%,113%
